MITF TRPM1 HTS = activators of MITF-driven TRPM1 promoter activity in SK-MEL-5 cells | SK-MEL-5 TRPM1-promoter luciferase, 24 h; % of positive control, neutral wells = 0 | activation, % at 12.5 µM | 300,000 tested, 0.75% active;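 active = mean activation of at least 80% with every replicate also reaching 80%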;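 also: 0% = neutral control wells and 100% = parthenolide positive control wells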
miR122 inh = inhibitors of miR-122 in Huh7 cells. activation (reporter increase), % at 12.5 µM. 340,000 tested, 0.3% active. Huh7 miR-122 Renilla luciferase sensor, 48 h; neutral wells = 0, positive control = 100. AID 602342;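 active = mean replicate activation score at least 90 and every replicate individually at or above 90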;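 also: higher luciferase means less miR-122 activity so hits act as miR-122 inhibitors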
Wnt bcat act = Wnt/beta-catenin pathway activation; Wnt/beta-catenin reporter cell assay, activator, plate reader; activation, % at 9.35 µM; 300,000 tested, 1.2% active; AID 743398; in the data active = activation above about 30%, passing the limit was not always enough;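 also: 0% = neutral control wells and 100% = positive control wells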
Env fusion inh = HIV envelope-mediated fusion inhibition | HeLa-JRFL Env/CEM21 cell fusion, luciferase | inhibition, % at 12.3 µM | 360,000 tested, 1.1% active;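 active = mean replicate inhibition score of at least 50 and every replicate individually at or above 50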;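 also: 0% = plate neutral controls and 100% = maraviroc near 300 nM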
esBAF inh = blocks esBAF chromatin remodeling in mouse ES cells. 350,000 tested, 2% active. Bmi1-luciferase knock-in reporter, 24 h; 100% = twice the neutral-well signal. reporter increase, % at 12.5 µM; in the data active = activation above about 40%;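 also: 0% = median of the plate's neutral control wells and 100% = double that signal; a rise in the Bmi1 reporter signal indicates esBAF inhibition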
esBAF Ring1 qPCR = esBAF inhibition confirmed by Ring1 de-repression; shares compounds with esBAF inh; mouse ESC E14, Ring1 mRNA RT-qPCR fold change; fold change at 33 µM; 550 tested, under 10 active; AID 743176;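 active = Ring1 gene expression raised more than 2-fold over untreated cells in both replicates at either tested dose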;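 also: Ring1 transcript normalised to actin housekeeping signal by TaqMan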
esBAF Fgf4 qPCR = represses Fgf4 in mouse ESCs, confirming esBAF inhibition; Fgf4 expression fold change at 33 µM; mouse ESC E14, Fgf4 mRNA qPCR fold change; hits give low values; shares compounds with esBAF inh; 550 tested, 4% active;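 active = Fgf4 expression under 0.8 fold of control in both repeat measurements at one or both tested doses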;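 also: Fgf4 transcript normalised to actin in duplex TaqMan qPCR; cells exposed to compound for 24 h before lysis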
esBAF Bmi1 qPCR = esBAF inhibition confirmed by Bmi1 de-repression; shares compounds with esBAF inh; fold change at 33 µM; AID 743180; mouse ESE14 ES cells, Bmi1 mRNA qPCR fold; hits give high values; 550 tested, under 10 active;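 active = Bmi1 expression fold change above 6 at either tested concentration, seen in replicate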;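 also: higher fold means more Bmi1 de-repression and stronger esBAF inhibition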
A549 cytotox = A549 cell cytotoxicity. shares compounds with esBAF inh. plate reader. 550 tested, under 10 active. cell viability change % (negative = cytotoxic), % at 25 µM, hits read low; call rule not given here
HepG2 cytotox SP = kills or reduces viability of HepG2 cells. shares compounds with esBAF inh. HepG2 cytotoxicity, plate reader; hits give low values. activity change, negative = inhibition, % at 25 µM. 550 tested, 4% active. AID 743189; in the data active = activity change below about -50%
HEK293 cytotox SP = HEK293 cell cytotoxicity at single point; plate reader; shares compounds with esBAF inh; 550 tested, 3% active; AID 743190; activity change, negative = inhibition, % at 25 µM, hits read low; in the data active = activity change below about -38%, passing the limit was not always enough
An asterisk follows results filed as active; / = no result given; [ ] = remark or other dose. Most compounds without a hit are left out; they make up all but 3.4% or so of the library.

SMILES	MITF TRPM1 HTS	miR122 inh	Wnt bcat act	Env fusion inh	esBAF inh	others
Cc1[nH]c2ccc(OC(F)(F)F)cc2c1CCNCc1cccc([N+](=O)[O-])c1	11.6	13.4	-3.7	66.8*	-11.7
Cc1cccc(S(=O)(=O)N2[C@@H]3Cn4c(ccc(-c5cccc(F)c5)c4=O)[C@H]2[C@@H](C(=O)O)[C@@H]3CO)c1	/	-6.9[16.7 µM]	/	/	-3.1
COc1ccc2[nH]c(C)c(CCNCc3cccnc3)c2c1	-14.0	2.6	1.9	/	13.7
COC(=O)[C@H]1[C@H](CO)[C@H]2Cn3c(ccc(-c4ccncc4)c3=O)[C@@H]1N2S(=O)(=O)c1ccccc1F	/	-6.6[16.7 µM]	/	/	1.3
Cc1ccc2[nH]c(C)c(CCNCc3ccco3)c2c1	2.5	-2.2	-0.9	-1.4	9.2
CCOc1cccc(CNCCc2c(C)[nH]c3ccc(OC(F)(F)F)cc23)c1O	-96.3	2.5	-12.0	62.5*	-24.9
CCCCCn1c(=O)c(C(=O)Nc2ccccc2Cl)c(O)c2ccccc21	/	6.5	-2.6	-35.4	99.5*	esBAF Ring1 qPCR=1.22;esBAF Fgf4 qPCR=0.959;esBAF Bmi1 qPCR=1.16;A549 cytotox=3.6;HepG2 cytotox SP=-23.0;HEK293 cytotox SP=-15.3
CCOc1cc(CNCCc2ccccc2F)ccc1OC	-3.7	-3.4	0.4	5.2	-2.3
CCCN1[C@@H]2c3ccc(-c4ccc(OC)cc4)c(=O)n3C[C@H]1[C@H](CO)[C@H]2C(=O)OC	/	1.8[16.7 µM]	/	/	5.5
Cc1[nH]c2ccc(OC(F)(F)F)cc2c1CCNCc1ccc(Cl)cc1	5.0	/	-0.1	92.6*	-4.8
CC1CN=C(NC(C)c2ccccc2)S1 (stereo unspecified)	1.5	-1.1	-0.6	5.5	9.0
CC(NC1=NCCS1)c1ccccc1 (stereo unspecified)	2.5	/	48.5*	10.6	/
